Here are results for nine compounds from publication PMC5540273 (PLoS ONE, 2017).

Molecules are shown by their SMILES. Values joined by “and” are separate entries in the source; they are usually repeats but may differ in a detail not shown here. Identical values can stand only once. Like-named read-outs stand apart in the source and are kept apart here.

Some test systems named below: ERN1; FER; FES; FGFR1; FGFR2; FGFR3; FGFR4; FGR; FLT1; FLT3-autoinhibited; FLT3; FLT4; FRK; FYN; GAK; GRK1.
Holding throughout (details): concentration: 1 μM, replicates: in singlicate, n = 1
The test system of the next assay is T1, FAK.
T1 construct: gene PTK2

Another assay relates to T2, GCN2(Kin.Dom.2,S808G).
T2 construct: gene EIF2AK4

Another assay relates to T3, GRK2.
T3 construct: gene ADRBK1

For another assay, the system named is T4, GRK3.
T4 construct: gene ADRBK2
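Note: KINOMEscan kinase panel screen.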

For `COc1ccc(Nc2nccc(N3CCC(NC(=O)Nc4cc(C)ccc4C)C3)n2)cc1` (stereo not shown) [GSK1379741], the “%Inh” value in the assay with ERN1, with FAK, with FER, in the assay with FES, in the assay on FGFR1 and with FGFR2 was 0% each time. Also, the “%Inh” value in the assay with FGFR3 was found to be 0%; with FGFR4 it was 0%; in the assay with FGR, 5%; with FLT1, 16%; in the assay with FLT3-autoinhibited it was 0%; in the assay on FLT3, 0%. The “%Inh” value with FLT4 came out at 1%; in the assay with FRK, 0%; in the assay on FYN, 2%; with GAK it was 9%; with GCN2(Kin.Dom.2,S808G), 0%; with GRK1, 0%. For the same compound, the “%Inh” value with GRK2 and in the assay with GRK3 was 0% in each case.
Consider `Cc1cn2c(=O)cc(N3CCOCC3)nc2n1Cc1cccc(Cl)c1Cl` [GSK2334006], for which the “%Inh” value in the assay on ERN1 came to 0%; in the assay on FAK, 0%; in the assay with FER it was 33%; in the assay with FES, 8%; with FGFR1, 1%; in the assay on FGFR2, 26%. Moreover, the “%Inh” value was found to be 18% with FGFR3; 1% in the assay on FGFR4; 51% in the assay with FGR; 34% with FLT1; 10% with FLT3-autoinhibited; 13% in the assay with FLT3. Besides, the “%Inh” value in the assay with FLT4 stood at 39%; with FRK it was 28%; with FYN it was 23%; in the assay with GAK it was 35%; in the assay with GCN2(Kin.Dom.2,S808G), 12%; with GRK1, 2%. Also, the “%Inh” value is listed as 3% with GRK2 and 0% with GRK3.
On to `CC(C)Oc1ccc2c(-c3ccnc(Nc4ccc(N5CCN(C)CC5)cc4)n3)cnn2n1` [GW696155], for which the “%Inh” value in the assay on ERN1 is given as 62%; in the assay with FAK, 0%; in the assay on FER it was 22%; in the assay on FES, 15%; with FGFR1, 15%; in the assay with FGFR2, 1%. In addition, the “%Inh” value in the assay on FGFR3 was determined as 12%; in the assay on FGFR4, 0%; in the assay on FGR it was 57%; in the assay with FLT1, 59%; in the assay on FLT3-autoinhibited, 70%; with FLT3, 98.3%. For the same compound, the “%Inh” value in the assay on FLT4 turned out to be 30%; in the assay on FRK, 41%; with FYN it was 53%; in the assay on GAK, 96.3%; in the assay with GCN2(Kin.Dom.2,S808G), 100%; with GRK1, 5%. For the same compound, the “%Inh” value stood at 0% in the assay with GRK2 and 48% with GRK3.
On to `COc1ccc(Nc2ncc(C#N)c(Nc3ccccc3C(N)=O)n2)cc1N1CCN(C)CC1.Cl` [GSK1558669], for which the “%Inh” value is on record as 92% in the assay on ERN1; 100% in the assay with FAK; 99.5% in the assay on FER; 99.3% in the assay on FES; 100% in the assay on FGFR1; 99.8% with FGFR2. The “%Inh” value came out at 99.9% in the assay with FGFR3; 85% with FGFR4; 96.5% with FGR; 100% in the assay on FLT1; 99.9% in the assay on FLT3-autoinhibited; 99.8% in the assay on FLT3. Also, the “%Inh” value with FLT4 was determined as 100%; in the assay on FRK, 83%; with FYN, 96.8%; in the assay with GAK, 98.1%; in the assay with GCN2(Kin.Dom.2,S808G), 100%; in the assay with GRK1, 55%. For the same compound, the “%Inh” value was 35% in the assay on GRK2 and 0% in the assay on GRK3.
As for `NCC(NC(=O)c1cc(-c2cn[nH]c2)c(-c2ccnc3[nH]ccc23)s1)c1ccccc1.O=C(O)C(F)(F)F.O=C(O)C(F)(F)F` (stereo not shown) [GSK1325775], the “%Inh” value in the assay on ERN1 was found to be 29%; with FAK it was 57%; in the assay on FER, 0%; in the assay with FES, 0%; with FGFR1, 20%; in the assay on FGFR2, 0%. Moreover, the “%Inh” value in the assay with FGFR3 worked out at 0%; with FGFR4, 0%; with FGR, 0%; in the assay on FLT1, 0%; with FLT3-autoinhibited, 21%; with FLT3 it was 69%. In addition, the “%Inh” value in the assay with FLT4 was found to be 14%; with FRK it was 0%; in the assay on FYN, 25%; with GAK, 91.9%; with GCN2(Kin.Dom.2,S808G), 99.1%; with GRK1, 35%. Also, the entries for the “%Inh” value with GRK2 and in the assay on GRK3 were 70% and 76%, respectively.
Consider `CNc1ncnc2[nH]ncc12` [SKF-18355], for which the “%Inh” value in the assay with ERN1 is 33%; in the assay on FAK, 0%; in the assay with FER it was 30%; in the assay with FES, 0%; in the assay on FGFR1, 0%; in the assay on FGFR2 it was 0%. Besides, the “%Inh” value in the assay with FGFR3 was 5%; in the assay on FGFR4, 0%; in the assay on FGR, 0%; in the assay with FLT1 it was 0%; with FLT3-autoinhibited, 0%; with FLT3 it was 0%. In addition, the “%Inh” value stood at 0% in the assay on FLT4; 0% with FRK; 0% in the assay on FYN; 0% in the assay with GAK; 0% with GCN2(Kin.Dom.2,S808G); 29% in the assay on GRK1. Further, the “%Inh” value with GRK2 and in the assay on GRK3 was 0% throughout.
For `Cl.Cl.Cl.Fc1ccc(-c2ncn(C3CCNCC3)c2-c2ccnc(Nc3ccccc3)n2)cc1` [SB-238039], the “%Inh” value in the assay with ERN1 (1 µM) is 19% and 6%; in the assay with FAK, 0%; in the assay with FER (1 µM) it was 0% and 1%; in the assay with FES, 0%; in the assay on FGFR1 (1 µM) it was 11% and 0%; with FGFR2, 0%. Further, the “%Inh” value in the assay with FGFR3 was 0%; in the assay with FGFR4, 0%; in the assay with FGR (1 µM), 60% and 41%; with FLT1 (1 µM) it was 7% and 25%; with FLT3-autoinhibited (1 µM), 0% and 18%; in the assay with FLT3 (1 µM), 4% and 26%. The “%Inh” value in the assay with FLT4 (1 µM) was 15% and 9%; in the assay with FRK (1 µM), 0% and 35%; in the assay on FYN (1 µM), 0% and 1%; in the assay on GAK (1 µM), 84% and 74%; with GCN2(Kin.Dom.2,S808G) (1 µM) it was 0% and 27%; in the assay with GRK1 (1 µM), 32% and 25%. The “%Inh” value is 0% and 16% in the assay on GRK2 (1 µM); 32% and 0% in the assay with GRK3 (1 µM).
As to `Fc1ccc(-c2ncn(CCCN3CCOCC3)c2-c2cccnc2)cc1` [SB-211743], the “%Inh” value in the assay on ERN1 was found to be 18%; in the assay with FAK it was 0%; with FER, 21%; in the assay with FES, 0%; in the assay on FGFR1, 0%; with FGFR2 it was 0%. Further, the “%Inh” value in the assay on FGFR3 is recorded as 2%; with FGFR4, 0%; in the assay with FGR, 0%; in the assay with FLT1 it was 8%; with FLT3-autoinhibited it was 0%; in the assay on FLT3, 9%. In addition, the “%Inh” value came out at 0% in the assay with FLT4; 0% in the assay on FRK; 0% with FYN; 2% in the assay on GAK; 8% in the assay on GCN2(Kin.Dom.2,S808G); 16% in the assay on GRK1. The “%Inh” value in the assay on GRK2 is on record as 0%; in the assay on GRK3 it was 7%.
`NCCNS(=O)(=O)c1ccc(-c2ccnc3[nH]ccc23)cc1` [GSK977617]: the “%Inh” value in the assay with ERN1 (1 µM) is 31% and 6%; in the assay with FAK (1 µM), 5% and 0%; with FER (1 µM), 53% and 22%; with FES (1 µM), 11% and 0%; in the assay on FGFR1 (1 µM), 57% and 38%; in the assay with FGFR2 (1 µM), 6% and 0%. The “%Inh” value was 6% and 10% in the assay on FGFR3 (1 µM); 11% and 6% in the assay with FGFR4 (1 µM); 31% and 11% in the assay with FGR (1 µM); 60% and 33% in the assay on FLT1 (1 µM); 27% and 39% in the assay on FLT3-autoinhibited (1 µM); 87% and 73% in the assay on FLT3 (1 µM). For the same compound, the “%Inh” value was 48% and 21% with FLT4 (1 µM); 25% and 16% in the assay with FYN (1 µM); 46% and 19% with GAK (1 µM); 75% and 52% in the assay on GRK1 (1 µM); 4% and 0% with GRK2 (1 µM); 12% and 36% in the assay on GRK3 (1 µM).
